Article PMC7862700, “An all-to-all approach to the identification of sequence-specific readers for epigenetic DNA modifications on cytosine”

Tests used:
Assay in all cases: DAPPL (digital affinity profiling via proximity ligation, sequencing); 10 mM Tris-HCl pH 7.5, 50 mM NaCl, 1 mM DTT, 4% glycerol, room temperature, 30 min; GST-TFs on glutathione beads, 16-mer random dsDNA library, 0.1% formaldehyde crosslink after washing; high values mean tight binding
Conditions in all cases: protein: recombinant; tags: N-terminal GST; dsDNA, one strand shown
FLI1 = target: T1, FLI1 (Homo sapiens, UniProt Q01543 1-452)
T1 sequence: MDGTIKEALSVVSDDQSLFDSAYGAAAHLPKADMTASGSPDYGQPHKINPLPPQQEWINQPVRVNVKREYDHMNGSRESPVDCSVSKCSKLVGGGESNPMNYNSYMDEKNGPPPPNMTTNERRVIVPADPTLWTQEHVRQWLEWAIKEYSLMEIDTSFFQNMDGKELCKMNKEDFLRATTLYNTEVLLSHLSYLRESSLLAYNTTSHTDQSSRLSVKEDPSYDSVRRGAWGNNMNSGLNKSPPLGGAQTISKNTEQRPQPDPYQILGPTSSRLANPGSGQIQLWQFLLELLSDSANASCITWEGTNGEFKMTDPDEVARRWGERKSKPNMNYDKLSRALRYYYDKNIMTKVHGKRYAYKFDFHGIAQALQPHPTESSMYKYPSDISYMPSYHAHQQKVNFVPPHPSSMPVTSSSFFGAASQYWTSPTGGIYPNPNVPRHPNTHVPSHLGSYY
In short: (§1)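 After expression in yeast as GST fusions, human transcription factors were bound to glutathione beads, DNA-barcoded and mixed with a tag-only sample. The pools were incubated with 200 nmole of a 16-mer random double-stranded DNA library in Tris/NaCl/DTT/glycerol buffer (30 min, room temperature), washed and crosslinked with 0.1% formaldehyde. Proximity ligation with BsaI/T4 ligase ran for 1 h at 37 °C, before PCR amplification and sequencing on an Illumina NextSeq500. Binding signal is a hexamer's read frequency for a factor divided by its frequency for the tag-only sample.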

ELK1 = target: T2, ELK1 (Homo sapiens, UniProt P19419 1-428)
T2 sequence: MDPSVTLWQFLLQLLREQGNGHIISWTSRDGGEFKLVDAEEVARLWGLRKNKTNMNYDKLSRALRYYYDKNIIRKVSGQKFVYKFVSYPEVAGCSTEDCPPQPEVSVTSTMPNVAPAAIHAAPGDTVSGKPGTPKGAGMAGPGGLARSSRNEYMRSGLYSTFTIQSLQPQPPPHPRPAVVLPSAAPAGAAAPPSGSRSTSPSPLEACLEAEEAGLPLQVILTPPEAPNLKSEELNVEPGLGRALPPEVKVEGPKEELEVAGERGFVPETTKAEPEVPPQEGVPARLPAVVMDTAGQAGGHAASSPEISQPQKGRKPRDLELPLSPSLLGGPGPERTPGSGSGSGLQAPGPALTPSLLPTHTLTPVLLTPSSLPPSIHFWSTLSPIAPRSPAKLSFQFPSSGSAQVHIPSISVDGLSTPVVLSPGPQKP
In short: as §1

GABPA = target: T3, GABPA (Homo sapiens, UniProt Q06546 1-454)
T3 sequence: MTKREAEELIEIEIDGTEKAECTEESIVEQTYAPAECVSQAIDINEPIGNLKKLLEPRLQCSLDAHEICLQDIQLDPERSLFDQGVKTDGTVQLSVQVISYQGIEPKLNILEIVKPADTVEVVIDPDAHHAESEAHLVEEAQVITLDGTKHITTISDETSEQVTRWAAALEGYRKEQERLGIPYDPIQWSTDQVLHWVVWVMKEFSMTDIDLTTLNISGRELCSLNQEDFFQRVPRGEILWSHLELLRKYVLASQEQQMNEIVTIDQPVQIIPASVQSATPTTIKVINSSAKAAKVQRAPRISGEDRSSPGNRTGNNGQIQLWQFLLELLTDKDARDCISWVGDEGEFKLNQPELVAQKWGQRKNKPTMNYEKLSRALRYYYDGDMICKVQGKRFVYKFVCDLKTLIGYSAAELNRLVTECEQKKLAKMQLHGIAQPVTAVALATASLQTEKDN
In short: as §1

ERG = target: T4, ERG (Homo sapiens, UniProt P11308 1-479)
T4 sequence: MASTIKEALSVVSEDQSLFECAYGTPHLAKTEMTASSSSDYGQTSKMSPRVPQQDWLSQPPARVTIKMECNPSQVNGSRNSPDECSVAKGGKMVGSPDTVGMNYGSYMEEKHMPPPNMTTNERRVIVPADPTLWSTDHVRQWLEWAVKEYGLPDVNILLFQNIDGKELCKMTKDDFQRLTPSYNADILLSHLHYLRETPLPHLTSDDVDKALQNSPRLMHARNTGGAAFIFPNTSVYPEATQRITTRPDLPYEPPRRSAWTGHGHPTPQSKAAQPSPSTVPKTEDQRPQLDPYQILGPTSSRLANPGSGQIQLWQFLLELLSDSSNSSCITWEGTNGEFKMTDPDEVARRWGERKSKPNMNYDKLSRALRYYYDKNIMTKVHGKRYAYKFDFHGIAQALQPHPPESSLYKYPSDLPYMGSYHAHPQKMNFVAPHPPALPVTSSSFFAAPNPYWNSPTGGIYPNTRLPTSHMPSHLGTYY
In short: as §1

ELF1 = ELF1 (Homo sapiens, UniProt P32519 1-619)
Sequence of ELF1 (P32519 whole entry): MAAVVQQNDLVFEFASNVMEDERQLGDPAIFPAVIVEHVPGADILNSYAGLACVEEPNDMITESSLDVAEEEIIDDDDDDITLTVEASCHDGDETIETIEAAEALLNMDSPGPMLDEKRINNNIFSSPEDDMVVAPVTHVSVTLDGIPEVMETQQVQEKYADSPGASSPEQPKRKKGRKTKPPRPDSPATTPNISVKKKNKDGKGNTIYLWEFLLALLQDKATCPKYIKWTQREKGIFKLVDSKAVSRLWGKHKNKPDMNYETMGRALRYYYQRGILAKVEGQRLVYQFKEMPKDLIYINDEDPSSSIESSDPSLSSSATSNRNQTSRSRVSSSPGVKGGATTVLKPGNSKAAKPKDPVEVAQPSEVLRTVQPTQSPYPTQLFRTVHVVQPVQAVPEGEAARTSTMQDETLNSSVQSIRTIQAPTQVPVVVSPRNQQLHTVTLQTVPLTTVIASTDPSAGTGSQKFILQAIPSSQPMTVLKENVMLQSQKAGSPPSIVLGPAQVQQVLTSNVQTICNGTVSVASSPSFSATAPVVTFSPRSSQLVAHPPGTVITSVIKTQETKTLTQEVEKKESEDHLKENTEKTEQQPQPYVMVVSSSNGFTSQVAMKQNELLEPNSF
In short: as §1

EHF = target: T5, EHF (Homo sapiens, UniProt Q9NZC4 1-300)
T5 sequence: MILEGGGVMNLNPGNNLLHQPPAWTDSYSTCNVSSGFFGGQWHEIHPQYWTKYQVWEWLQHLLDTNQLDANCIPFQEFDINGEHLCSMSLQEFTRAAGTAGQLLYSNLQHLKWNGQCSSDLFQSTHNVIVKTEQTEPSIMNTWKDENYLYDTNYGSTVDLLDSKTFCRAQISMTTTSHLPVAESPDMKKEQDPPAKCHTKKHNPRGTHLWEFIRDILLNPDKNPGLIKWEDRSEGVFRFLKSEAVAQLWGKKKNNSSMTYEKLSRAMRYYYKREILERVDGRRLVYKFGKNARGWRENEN
In short: as §1

SPI1 = SPI1 (Homo sapiens, UniProt P17947 1-270)
In short: as §1

SPIB = SPIB (Homo sapiens, UniProt Q01892 1-262)
Sequence of SPIB (Q01892 whole entry): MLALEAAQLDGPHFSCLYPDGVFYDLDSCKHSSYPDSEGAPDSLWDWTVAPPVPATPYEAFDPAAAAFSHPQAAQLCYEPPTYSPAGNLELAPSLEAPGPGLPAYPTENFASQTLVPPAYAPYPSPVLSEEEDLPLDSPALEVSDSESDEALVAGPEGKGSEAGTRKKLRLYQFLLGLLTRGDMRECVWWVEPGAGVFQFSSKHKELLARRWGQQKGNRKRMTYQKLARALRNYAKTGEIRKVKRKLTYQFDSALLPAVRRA
In short: as §1

ELK3 = target: T6, ELK3 (Homo sapiens, UniProt P41970 1-407)
T6 sequence: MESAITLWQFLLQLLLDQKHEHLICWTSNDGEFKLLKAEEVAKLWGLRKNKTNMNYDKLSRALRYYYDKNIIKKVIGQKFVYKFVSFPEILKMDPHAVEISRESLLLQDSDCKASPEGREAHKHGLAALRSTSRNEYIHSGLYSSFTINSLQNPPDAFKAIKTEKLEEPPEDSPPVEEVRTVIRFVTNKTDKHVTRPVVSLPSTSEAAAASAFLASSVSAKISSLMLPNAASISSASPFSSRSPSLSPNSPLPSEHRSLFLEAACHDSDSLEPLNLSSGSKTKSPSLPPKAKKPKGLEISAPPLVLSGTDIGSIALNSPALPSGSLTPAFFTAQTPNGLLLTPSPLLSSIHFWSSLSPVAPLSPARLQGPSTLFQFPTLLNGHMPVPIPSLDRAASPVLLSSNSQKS
In short: as §1

AAGTTC was tested, and the binding signal (FLI1) was 1.36 fold enrichment (6-mer frequency, TF over GST control), the binding signal (ELK1) was 1.36 fold enrichment (6-mer frequency, TF over GST control) and the binding signal (GABPA) was 1.47 fold enrichment (6-mer frequency, TF over GST control). The binding signal (ERG) was 1.36 fold enrichment (6-mer frequency, TF over GST control), the binding signal (ELF1) was 1.34 fold enrichment (6-mer frequency, TF over GST control) and the binding signal (EHF) was 1.35 fold enrichment (6-mer frequency, TF over GST control). The binding signal (SPI1) was 1.54 fold enrichment (6-mer frequency, TF over GST control), the binding signal (SPIB) was 1.51 fold enrichment (6-mer frequency, TF over GST control) and the binding signal (ELK3) was 1.36 fold enrichment (6-mer frequency, TF over GST control).
